Assay outcomes deposited in PubChem BioAssay by National Center for Advancing Translational Sciences (NCATS).
This is a sample that favours compounds with a hit; in the whole collection about 19% have one here.
Chronic BCR inh: qHTS Assay to Find Inhibitors of Chronic Active B-Cell Receptor Signaling. actives 0.05% (n = 340,000). ABC-DLBCL IkBa-CBG/CBR reporter, luminescence ratio, 4 h. AID 493014, 2011. Potency, µM (titrated, usually from 46.1 µM), for inactives: at the top dose activity change, negative = inhibition, usual class: inhibitors; active = well fitted inhibition curve with a large enough effect in the signal ratio, with a control signal flat, not every such curve was filed as active; inconclusive = small, poorly fitted or top-dose-only effect, or effect the other way, or a change in a side signal; the % refers to the signal ratio;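 also: potency is read from the fitted curve at half-maximal effect; plate controls were basal doxycycline-induced cells for no effect and cells given 10 µM MG132 for full effect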
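Concentration-response series (up to 46 uM) were applied to TMD8 dual-reporter cells for 4 h at 37C with doxycycline. Green/red ratio, after filter-overlap correction, defined %Activity; red signal alone was normalised to basal cells and zero luminescence.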
TDP1 cell CPT: qHTS for Inhibitors of human tyrosyl-DNA phosphodiesterase 1 (TDP1): qHTS in cells in presence of CPT; chicken DT40 Tdp1-/-;hTDP1 cells + 20 nM CPT, ATP luminescence, 48 h; Potency, µM (titrated, usually from 46.2 µM), for inactives: top-dose activity change, negative = growth inhibition, hits mostly inhibitors; actives 12% (n = 420,000); also: potency is read from the fitted curve at half-maximal effect; % is scaled to controls: 0 for no effect and ±100 for the full control effect; nearly all actives have a fitted effect of over 55% in size
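Cell growth measured by CellTiter-Glo luminescence after a minimum 48 h, 37 C compound exposure with 20 nM CPT in Tdp1-knockout DT40 cells stably expressing hTDP1, seeded 400/well; qHTS titration format.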
SW480 rereplic: A quantitative high throughput screen for small molecules that induce DNA re-replication in SW480 colon adenocarcinoma cells; SW480 DNA re-replication, Hoechst DNA content imaging, 48 h; Potency, µM (series often up to 46.1 µM), for inactives: top-dose re-replication activation, usual class: activators; actives 1.8% (n = 340,000); AID 624297, 2012; also: potency is read from the fitted curve at half-maximal effect; % of control where 0% means no effect; nearly all actives have a fitted effect of over 55% in size
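Hoechst fluorescence of nuclei (405 nm excitation, 500-530 nm emission) measured by plate-scanning imager after 48 hr compound exposure at 37 C; re-replication scored as increased number of nuclei with elevated intensity.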
DT40 TDP1 no CPT: qHTS for Inhibitors of human tyrosyl-DNA phosphodiesterase 1 (TDP1): qHTS in cells in absence of CPT; DT40 Tdp1-/- hTDP1 cells, no CPT, ATP luminescence, 48 h; Potency, µM (titrated, usually from 46.2 µM), without a hit: at the top dose activity change, negative = growth inhibition, actives largely listed as inhibitors; actives 15% (n = 420,000); also: potency is read from the fitted curve at half-maximal effect; % is scaled to controls: 0 for no effect and ±100 for the full control effect; nearly all actives have a fitted effect of over 55% in size
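Cells were dispensed at 400 per well, compounds added by pin tool, plates incubated ≥48 hr at 37 °C, then CellTiter-Glo added for 30 min at room temperature before luminescence reading. Line: DT40 Tdp1-/- complemented with hTDP1; camptothecin omitted.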
MCF10A rereplic: A quantitative high throughput screen for small molecules that induce DNA re-replication in MCF 10a normal breast cells. MCF 10A DNA re-replication, Hoechst nuclear intensity, 48 h. Potency, µM (doses to about 46.1 µM), for the others: at the top dose activity, positive = re-replication, hits mostly activators. actives 2.9% (n = 350,000); also: potency is read from the fitted curve at half-maximal effect; % of control where 0% means no effect; nearly all actives have a fitted effect of over 50% in size
IL-1B inflam inh: qHTS for Inhibitors of Inflammasome Signaling: IL-1-beta AlphaLISA Primary Screen; THP-1 LPS/ATP IL-1B secretion, AlphaLISA, 16 h; hits give low values; activity change, % at 57.5 µM; actives 4.7% (n = 360,000); in the data active = activity change below about -50%; inconclusive = mostly about -30% to -49%; also: % is scaled to controls: 0 for no effect and ±100 for the full control effect
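Secreted IL-1B measured by AlphaLISA bead assay after 16 h compound exposure of THP-1 cells; compounds (final up to 57.5 uM) added 1 h before LPS (250 ng/mL) and ATP (1.25 mM) stimulation; lower signal means less secretion.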
An asterisk follows results filed as active; u = inconclusive; x = not tested or not shown; ! = a repeat was not active; [ ] = another dose, or the depositor's remark. Unless noted, calls follow the shape of the dose curve; as a rule, active = well fitted curve in the direction sought with a large enough effect; inconclusive = small, poorly fitted or top-dose-only effect, or another doubt; inactive = no such curve, though single readings can be large; an effect the other way counts as inactive or inconclusive.

SMILES	Chronic BCR inh	TDP1 cell CPT	SW480 rereplic	DT40 TDP1 no CPT	MCF10A rereplic	IL-1B inflam inh
Cc1ccc(CCNC(=O)Cn2ccc3cc(S(=O)(=O)N4CCCC4)ccc32)cc1	1.3%	u	13.2%	23.1µM*	18.6%	21.4
COc1ccc(N2CCN(S(=O)(=O)CCNC(=O)c3ccc(OC(C)C)cc3)CC2)cc1	x	-1.8%	x	-18.2%	x	x
Cc1ccc(N2C(=O)CC(Sc3nccc(C)n3)C2=O)cc1 (centres undefined)	-1.1%	u	-1.9%	u	-1.0%	32.7
CC1Cc2nc(SCC(=O)Nc3nccs3)n(Cc3ccccc3)c(=O)c2S1 (centres undefined)	2.4%	20.6µM*	-11.2%	u	8.5%	-25.9
O=C(NCCc1ccccc1)c1cnc2sc(N3CCCCC3)nn2c1=O	x	8.2µM*	x	20.6µM*	x	x
CCc1ccc2cc3c(cc2n1)C(=O)c1ccccc1-3	x	-22.2%	x	u	x	2.9
Cc1cc(S(=O)(=O)C(CNC(=O)COc2ccc(Cl)cc2)c2cccs2)ccc1F (centres undefined)	x	2.59µM*	x	u	x	x
Cc1cc(OCCCn2cnc3ccccc3c2=O)ccc1[N+](=O)[O-]	-5.9%	u	-0.7%	u	4.0%	-1.0
CCCn1c(SCC(=O)N2c3ccc(F)cc3CCC2C)nnc1-c1ccccn1 (centres undefined)	-2.3%	u	-3.2%	20.6µM*	1.7%	-10.8
CCOc1ccc(NC(=O)C2CCN(C(=O)C3CC(=O)N(c4ccc(C)cc4)C3)CC2)cc1 (centres undefined)	4.3%	-20.2%	8.5%	u	-14.0%	6.1
COc1cc2cc(C(c3nnnn3C3CCCC3)N(C)C3CCCCC3)c(=O)[nH]c2cc1OC (centres undefined)	-8.3%	15.8µM*	-2.0%	25.1µM*	-22.8%	-7.1
Cc1c(N2CCCCC2)[nH]c2ccccc12	x	u	x	10.3µM*	x	-3.2
Cc1ccc(N(C)S(=O)(=O)c2ccc3c(c2)CC(C)N3C(=O)C2CC2)cc1 (centres undefined)	12.2%	u	-15.1%	u	3.6%	-28.6
COc1ccc(C(=O)c2cc(C(C)=O)c(Nc3ccccc3)s2)cc1	-0.6%	u	u	25.9µM*	-6.3%	u
COc1ccc2cc(-c3[nH]ncc3CN3CCCC3c3nonc3C)ccc2c1 (centres undefined)	-5.3%	u	u	23.1µM*	u	39.2
CN1CCCN(c2cc(-c3ccc4ccccc4c3)nc3ccnn23)CC1	x	20.6µM*	x	20.6µM*	x	-21.8
COc1ccccc1N1CCN(Cc2cc3c(cc2O)OCO3)CC1	-6.9%	-6.9%	-2.0%	-17.0%	4.7%	-20.9
COCCN(C(=O)COC(=O)C12CC3CC(CC(C3)C1)C2)c1c(N)n(Cc2ccccc2)c(=O)[nH]c1=O	x	u	-15.5%	u	0.3%	-4.6
CCOC(=O)c1c(C)nc2sc3c(=O)n(-c4ccc(C(C)=O)cc4)nnc3c2c1-c1ccc(OC)cc1	4.9%	u	1.0%	u	-4.4%	-1.9
CCOC(=O)C1=C(CSc2nc(CC)c(C)cc2C#N)OC(N)=C(C#N)C1c1ccccc1 (centres undefined)	u	3.26µM*	17.9%	23.1µM*	u	9.9
CCOC(=O)C(C#N)(Cc1cc(OC)cc(OC)c1)Cc1cc(OC)cc(OC)c1	x	x	15.6%[9.22 µM]	x	-14.8%	x
CC(=O)c1cccc(-c2ccnc3c2CC(C(=O)NCC2CCOCC2)O3)c1 (centres undefined)	x	3.66µM*	x	2.91µM*	x	19.7
CC(C)C[C@H](N)c1nnc(SCC(=O)Nc2ccc(Br)cc2)o1	u	-5.4%	u	-0.9%	-3.6%	3.5
COc1ccc(C(=O)/C(=C\c2ccco2)N2C=CC=CC2=C(C#N)C#N)cc1	u	0.651µM*	u	0.651µM*	1.3µM*	-95.9*
O=C(NCCN1CCOCC1)C1CCC(CNS(=O)(=O)c2ccc(Cl)cc2)CC1 (centres undefined)	17.3%	u	3.9%	u	16.4µM*	-4.0
SMILES	Chronic BCR inh	TDP1 cell CPT	SW480 rereplic	DT40 TDP1 no CPT	MCF10A rereplic	IL-1B inflam inh
Cc1cnc(NC(=O)c2cccc(S(=O)(=O)N3CC(C)OC(C)C3)c2)s1 (centres undefined)	-0.5%	u	-3.4%	u	4.7%	51.0
Clc1ccc(-c2nc(-c3ccccn3)no2)cc1Cl	2.5%	u	2.9%	u	-13.1%	22.7
CC(C)CNC(=O)c1cccc(NC(=O)c2ccc3c(c2)C(=O)N(C)C3=O)c1	4.1%	-9.5%	3.9%	-15.5%	-4.6%	-12.8
Cc1ccc(CNC(=O)c2cc(-c3ccccc3)n(Cc3cc(C)no3)n2)cc1	-0.2%	20.6µM*	-9.9%	u	-2.0%	-4.1
CC(=O)N1CCn2c3c(c4cc(C)ccc42)CCCC31 (centres undefined)	-4.2%	-6.0%	1.1%	-24.2%	3.7%	-11.3
COc1ccc(NC(=O)CSc2n[nH]c(N)n2)c([N+](=O)[O-])c1	-9.2%	-2.2%	-13.0%	-4.0%	4.3%	-19.4
Cc1cc(C)cc(N=Cc2[nH]c3ccc(Br)c(Cl)c3c2O)c1	u	16.4µM*	-0.1%	u	u	15.0
O=C(Nc1ccccc1)c1ccccc1NC(=O)c1ccccc1[N+](=O)[O-]	x	-29.1%	-6.4%	u	1.2%	-6.9
C/C=C(/C(=C/C)c1ccc(O)cc1)c1ccc(O)cc1	-6.1%	u	u	u	4.61µM*!	35.0
CCOc1ccc(CCNC(=O)c2cnc3sc(N4CCCCCC4)nn3c2=O)cc1	x	18.4µM*	x	18.4µM*	x	x
CCOC(=O)c1ccc(N2C(=O)Cc3cc(OCC)c(OCC)cc3C2c2ccccc2)cc1 (centres undefined)	x	14.6µM*	x	13µM*	x	x
